# Measured values reported in PubChem BioAssay (NCI).
# Compounds without any hit were thinned out: in the full panel of roughly 83,000, 20% have a hit.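 Percent growth is the endpoint: 0 to 100 indicates growth inhibition (40 means 60% inhibition), 0 means no net growth, and negative values indicate cell death.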 A number with no mark means an inactive call. The source made the active and inactive calls. The calls were made as follows: active = growth percent below 10; inactive = the rest.
# Legend:
# Test in all cases: NCI-60 one-dose screen, 48 h (100 = growth as untreated, 0 = no growth, -100 = all killed)
# Settings in all cases: 10 µM unless noted
# SR leukemia = system: SR leukemia
# RPMI-8226 leukemia = system: RPMI-8226 leukemia
# OVCAR-8 ovarian = system: OVCAR-8 ovarian
# OVCAR-5 ovarian = system: OVCAR-5 ovarian
# OVCAR-4 ovarian = system: OVCAR-4 ovarian
# SK-OV-3 ovarian = system: SK-OV-3 ovarian
# IGROV1 ovarian = system: IGROV1 ovarian
# HS 578T breast = system: HS 578T breast
# NCI/ADR-RES ovarian = system: NCI/ADR-RES ovarian
# OVCAR-3 ovarian = system: OVCAR-3 ovarian
SMILES,growth (SR leukemia),growth (RPMI-8226 leukemia),growth (OVCAR-8 ovarian),growth (OVCAR-5 ovarian),growth (OVCAR-4 ovarian),growth (SK-OV-3 ovarian),growth (IGROV1 ovarian),growth (HS 578T breast),growth (NCI/ADR-RES ovarian),growth (OVCAR-3 ovarian)
NNC(=S)N1N=C(c2cc3ccccc3o2)CC1c1c[nH]c2ccccc12 (configuration not stated),27.2%,28%,38.8%,80.4%,28.6%,86.2%,35.3%,63.8%,30.7%,
CC[C@H](Nc1ncnc2nc[nH]c12)c1nc2cccc(NCc3ccc(C(=O)NO)nc3)c2c(=O)n1-c1ccccc1,11.6%,6.61% (active),36.9%,84.9%,70.4%,80.8%,30.9%,13.8%,106%,
COC(c1ccccc1)C(Br)C(=O)c1ccccc1 (configuration not stated),79.7%,90.6%,92.1%,108%,93.1%,,96.6%,111%,104%,115%
c1ccc(Nc2ccccn2)cc1,80.2%,89.1%,107%,106%,,105%,101%,106%,109%,116%
CC1=C[C@@H]2c3c(c(O)c(O)c4oc5cc(O)cc(O)c5c(=O)c34)[C@@H](c3cc(O)c(O)c4oc5cc(O)cc(O)c5c(=O)c34)[C@@H]2C(C)(C)C1,4.52% (active),-4.75% (active),7.34% (active),19.6%,22.3%,,12.9%,8.08% (active),68.8%,-10.4% (active)
C=C(C)[C@@H]1CC[C@]2(COC(=O)c3ccccc3C(=O)O)CC[C@]3(C)[C@H](CC[C@@H]4[C@@]5(C)CCCNC(C)(C)[C@@H]5CC[C@]43C)[C@@H]12,6.59% (active),23.3%,70.5%,90%,57.3%,,54.5%,78.5%,89.7%,68%
C[C@]12C=CC(=O)C=C1[C@@H](F)C[C@@H]1[C@@H]2[C@@H](O)C[C@@]2(C)[C@H]1CC[C@]2(O)C(=O)CO,106%,72.7%,83.9%,77.2%,106%,71.3%,,,91.5%,96.3%
Nc1nc2cc(O)ccc2n2cc3c(F)cccc3c12,10.8%,53.7%,26.5%,38.7%,-4.95% (active),,18.4%,-21.4% (active),15.8%,30%
O=C(N/N=C/c1coc2ccccc2c1=O)c1cc2oc(-c3ccccc3)cc2[nH]1,87.7%,67%,110%,106%,98.7%,102%,,107%,118%,99.8%
CC1(C)NCCC[C@]2(C)[C@H]3CC=C4[C@@H]5C[C@](C)(COC(=O)c6ccccc6C(=O)O)CC[C@]5(C)CC[C@@]4(C)[C@]3(C)CC[C@@H]12,25.2%,19.2%,83.7%,88.8%,51.3%,,59.2%,63%,78.2%,60%
COC(=O)c1ccc2[nH]c(O)c(C(=Nc3ccc(N(C)C(=O)CN4CCN(C)CC4)cc3)c3ccc4c(c3)OCO4)c2c1,0.377% (active),-13.7% (active),20.3%,35.8%,28.1%,-8.57% (active),4.12% (active),10.5%,104%,
COc1ccc(-c2nc(N)n(C(=S)Nc3ccccc3)n2)cc1,90.8%,99%,97.8%,111%,109%,94.7%,99.4%,87.2%,102%,
CCC(C)(C)c1ccc(OCCCCCCN2CCN(c3ccc(C)c(Cl)c3)CC2)cc1,71.8%,59.7%,98.7%,97.6%,74.5%,98%,,,85%,58.3%
O=C(O)COc1ccc([N+](=O)[O-])cc1Cl,97.6%,94.2%,110%,102%,106%,98.7%,100%,,107%,
CCS(=O)(=O)OCCO[C@H]1Cc2cc3ccc(=O)oc3cc2OC1(C)C,111%,113%,101%,107%,106%,,109%,98%,107%,
COC1=CC(c2ccc[nH]2)=N/C1=C\c1[nH]c(C)c(C(=O)CCCCC(=O)NC(C)(C)C)c1C,83.4%,35.4%,28.2%,48.3%,39.6%,102%,,,30.1%,18.4%

SMILES,growth (SR leukemia),growth (RPMI-8226 leukemia),growth (OVCAR-8 ovarian),growth (OVCAR-5 ovarian),growth (OVCAR-4 ovarian),growth (SK-OV-3 ovarian),growth (IGROV1 ovarian),growth (HS 578T breast),growth (NCI/ADR-RES ovarian),growth (OVCAR-3 ovarian)
CCCCCN1CCN(C(CC(=O)c2ccccc2)C(=O)c2ccccc2)CC1 (configuration not stated),0.154% (active),12.6%,101%,110%,107%,102%,57.8%,,99%,
COCn1c(C(=O)OC)cc2oc(/C=C3/SC(=S)N(N)C3=O)cc21,45.7%,79.2%,98%,108%,97.2%,89.6%,,55.8%,112%,81.1%
O=C1C(Cl)=C(Nc2ccc(Nc3ccccc3)c(NC3=C(Cl)C(=O)c4ccccc4C3=O)c2)C(=O)c2ccccc21,44.6%,27.4%,71.5%,141%,54.8%,80.5%,68.6%,,86.4%,
Cc1cc2cn3c4ccc(O)cc4[nH]c(=O)c3c2cc1C,-16.1% (active),-37% (active),-13.2% (active),32.6%,,,-1.79% (active),-31.8% (active),3.46% (active),
C/C=C(/C)C(=O)OC1C=C(CO)C(=O)C(OC(=O)C2(C)OC2C)C1C(C)C (configuration not stated),,-37.4% (active),4.08% (active),-40% (active),13.6%,44.3%,-31.2% (active),30.9%,6.41% (active),-46.9% (active)
CC1Cc2cc(F)ccc2-n2cccc21 (configuration not stated),114%,111%,99.5%,95%,,101%,92%,,107%,109%
O=C(N/N=C\c1ccc(Cl)cc1)C(=O)N/N=C\c1ccc(Cl)cc1,90.7%,95.7%,102%,105%,,92.4%,88.7%,,104%,
Cc1ccc([C@@H]2C[C@H](O)Cc3ccccc3N2)s1,96.4%,102%,99.1%,97.7%,,98.6%,100%,,104%,111%
OC(c1ccccc1)(c1ccccc1)C(F)(F)F,85.3%,,112%,93.9%,122%,103%,115%,,106%,
O=C1c2cc([N+](=O)[O-])ccc2-c2cc(Cl)c(NC(=O)C(F)(F)F)cc21,98.6%,102%,121%,104%,,111%,110%,,105%,133%
CCCCCC(=C/c1ccccc1)/C=N/N=C(N)N,-2.56% (active),,,58.8%,31.7%,76.9%,-63.3% (active),,41.7%,
O=C(NCCCl)Nc1nccnc1OCc1ccc(F)cc1,,96.4%,101%,96.6%,104%,93.1%,107%,115%,104%,117%
N#Cc1c2ncccc2c2nnc3cc(Cl)c(Cl)cc3n12,70.2%,,87.6%,90.1%,108%,104%,72.9%,,99.8%,70.2%
CCOC(=O)CSSCC(=O)OCC,88.7%,98.6%,101%,108%,,102%,110%,,110%,110%
N#Cc1ccc(NC2c3ccccc3CC2O)cc1 (configuration not stated),99.3%,96.3%,122%,113%,,106%,116%,,115%,129%
